# Measurements: ChEMBL document CHEMBL1961873, “Compounds: GSK PKIS; Assays: Nanosyn kinase panel” (2012)
# Experiments:
# [1] = target: Sphingosine kinase 1 (Homo sapiens) (UniProt Q9NYA1); details: at 1 µM;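 note: mean SPHK1 inhibition value reported from the GSK PKIS kinase panel screen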
# [2] = target: T1, Sphingosine kinase 2 (Homo sapiens) (UniProt Q9NRA0); details: at 0.1 µM
# T1 sequence (whole entry): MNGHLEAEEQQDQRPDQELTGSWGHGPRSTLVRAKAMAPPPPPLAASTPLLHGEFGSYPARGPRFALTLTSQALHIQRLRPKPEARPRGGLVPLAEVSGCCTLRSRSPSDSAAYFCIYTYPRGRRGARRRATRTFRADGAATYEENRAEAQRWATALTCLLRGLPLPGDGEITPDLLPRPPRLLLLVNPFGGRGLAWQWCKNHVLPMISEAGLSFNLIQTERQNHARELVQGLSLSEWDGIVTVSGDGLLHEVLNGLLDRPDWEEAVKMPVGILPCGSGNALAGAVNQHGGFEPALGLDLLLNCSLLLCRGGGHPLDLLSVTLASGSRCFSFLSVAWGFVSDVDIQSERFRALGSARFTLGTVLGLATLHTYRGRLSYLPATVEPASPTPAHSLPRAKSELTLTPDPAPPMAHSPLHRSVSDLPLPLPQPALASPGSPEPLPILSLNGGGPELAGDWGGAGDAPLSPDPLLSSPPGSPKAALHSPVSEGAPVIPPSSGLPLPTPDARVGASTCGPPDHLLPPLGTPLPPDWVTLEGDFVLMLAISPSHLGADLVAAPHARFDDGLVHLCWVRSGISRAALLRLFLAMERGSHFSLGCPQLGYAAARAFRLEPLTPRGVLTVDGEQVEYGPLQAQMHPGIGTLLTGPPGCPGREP
# [3] = target: T1, Sphingosine kinase 2 (Homo sapiens); details: at 1 µM
# [4] = target: Casein kinase II subunit alpha (Homo sapiens) (UniProt P68400); details: at 0.1 µM
# Sequence of Casein kinase II subunit alpha (Homo sapiens) (P68400 whole entry, looked up): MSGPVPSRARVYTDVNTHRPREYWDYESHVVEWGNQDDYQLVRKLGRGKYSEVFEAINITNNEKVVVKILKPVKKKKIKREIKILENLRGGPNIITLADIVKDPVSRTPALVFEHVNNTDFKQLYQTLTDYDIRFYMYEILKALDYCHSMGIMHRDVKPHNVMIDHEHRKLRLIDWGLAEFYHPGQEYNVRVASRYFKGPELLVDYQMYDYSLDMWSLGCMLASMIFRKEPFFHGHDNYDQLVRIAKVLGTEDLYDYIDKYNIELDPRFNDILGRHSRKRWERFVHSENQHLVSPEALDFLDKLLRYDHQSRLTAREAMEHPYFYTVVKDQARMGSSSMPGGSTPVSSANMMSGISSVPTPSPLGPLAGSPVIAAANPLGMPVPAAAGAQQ
# [5] = target: Casein kinase II subunit alpha (Homo sapiens) (UniProt P68400); details: at 1 µM
# [6] = target: T2, Inhibitor of nuclear factor kappa-B kinase subunit alpha (Homo sapiens) (UniProt O15111); details: at 0.1 µM
# T2 sequence (whole entry): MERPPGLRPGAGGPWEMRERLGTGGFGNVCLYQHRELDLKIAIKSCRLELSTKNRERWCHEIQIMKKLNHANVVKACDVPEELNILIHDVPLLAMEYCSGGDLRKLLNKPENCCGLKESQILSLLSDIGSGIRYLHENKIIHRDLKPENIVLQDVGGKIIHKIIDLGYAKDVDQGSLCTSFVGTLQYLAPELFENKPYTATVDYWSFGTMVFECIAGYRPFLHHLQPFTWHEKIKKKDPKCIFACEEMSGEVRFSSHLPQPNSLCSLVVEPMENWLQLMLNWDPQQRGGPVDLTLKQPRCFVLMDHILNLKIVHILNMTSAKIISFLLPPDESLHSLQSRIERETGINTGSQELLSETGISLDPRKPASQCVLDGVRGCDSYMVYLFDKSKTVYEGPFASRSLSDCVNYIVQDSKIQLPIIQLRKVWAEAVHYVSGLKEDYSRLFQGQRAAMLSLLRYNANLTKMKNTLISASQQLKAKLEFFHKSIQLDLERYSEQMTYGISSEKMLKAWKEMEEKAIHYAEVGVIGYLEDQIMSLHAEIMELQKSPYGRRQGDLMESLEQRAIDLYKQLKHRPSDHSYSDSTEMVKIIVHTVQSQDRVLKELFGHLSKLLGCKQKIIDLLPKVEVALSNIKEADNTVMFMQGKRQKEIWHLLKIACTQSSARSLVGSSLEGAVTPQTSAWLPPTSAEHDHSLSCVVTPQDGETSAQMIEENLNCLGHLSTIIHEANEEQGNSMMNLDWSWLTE
# [7] = target: T2, Inhibitor of nuclear factor kappa-B kinase subunit alpha (Homo sapiens); details: at 1 µM
# [8] = target: T3, Inhibitor of nuclear factor kappa-B kinase subunit beta (Homo sapiens) (UniProt O14920); details: at 0.1 µM
# T3 sequence (whole entry): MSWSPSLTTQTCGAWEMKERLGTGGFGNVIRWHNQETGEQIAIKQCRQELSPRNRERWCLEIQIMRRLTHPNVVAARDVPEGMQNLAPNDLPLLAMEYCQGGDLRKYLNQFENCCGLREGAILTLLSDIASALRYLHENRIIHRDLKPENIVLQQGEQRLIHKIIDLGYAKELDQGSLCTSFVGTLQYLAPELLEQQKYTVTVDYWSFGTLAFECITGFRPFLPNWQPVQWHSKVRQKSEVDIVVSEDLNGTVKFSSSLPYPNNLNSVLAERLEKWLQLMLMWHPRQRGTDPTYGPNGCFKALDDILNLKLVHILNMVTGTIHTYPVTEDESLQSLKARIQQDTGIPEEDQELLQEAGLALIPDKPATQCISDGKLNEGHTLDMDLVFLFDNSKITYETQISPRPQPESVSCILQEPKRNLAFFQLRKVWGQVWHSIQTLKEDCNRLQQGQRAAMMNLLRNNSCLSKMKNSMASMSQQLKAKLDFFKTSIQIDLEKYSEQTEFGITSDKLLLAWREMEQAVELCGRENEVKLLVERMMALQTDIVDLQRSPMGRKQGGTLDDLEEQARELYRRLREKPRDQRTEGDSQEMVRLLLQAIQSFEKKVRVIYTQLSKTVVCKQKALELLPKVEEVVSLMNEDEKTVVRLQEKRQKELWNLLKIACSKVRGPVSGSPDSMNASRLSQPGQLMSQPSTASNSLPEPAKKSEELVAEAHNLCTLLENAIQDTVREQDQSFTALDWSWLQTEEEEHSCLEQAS
# [9] = target: T3, Inhibitor of nuclear factor kappa-B kinase subunit beta (Homo sapiens); details: at 1 µM
# [10] = target: T4, Inhibitor of nuclear factor kappa-B kinase subunit epsilon (Homo sapiens) (UniProt Q14164); details: at 0.1 µM
# T4 sequence (whole entry): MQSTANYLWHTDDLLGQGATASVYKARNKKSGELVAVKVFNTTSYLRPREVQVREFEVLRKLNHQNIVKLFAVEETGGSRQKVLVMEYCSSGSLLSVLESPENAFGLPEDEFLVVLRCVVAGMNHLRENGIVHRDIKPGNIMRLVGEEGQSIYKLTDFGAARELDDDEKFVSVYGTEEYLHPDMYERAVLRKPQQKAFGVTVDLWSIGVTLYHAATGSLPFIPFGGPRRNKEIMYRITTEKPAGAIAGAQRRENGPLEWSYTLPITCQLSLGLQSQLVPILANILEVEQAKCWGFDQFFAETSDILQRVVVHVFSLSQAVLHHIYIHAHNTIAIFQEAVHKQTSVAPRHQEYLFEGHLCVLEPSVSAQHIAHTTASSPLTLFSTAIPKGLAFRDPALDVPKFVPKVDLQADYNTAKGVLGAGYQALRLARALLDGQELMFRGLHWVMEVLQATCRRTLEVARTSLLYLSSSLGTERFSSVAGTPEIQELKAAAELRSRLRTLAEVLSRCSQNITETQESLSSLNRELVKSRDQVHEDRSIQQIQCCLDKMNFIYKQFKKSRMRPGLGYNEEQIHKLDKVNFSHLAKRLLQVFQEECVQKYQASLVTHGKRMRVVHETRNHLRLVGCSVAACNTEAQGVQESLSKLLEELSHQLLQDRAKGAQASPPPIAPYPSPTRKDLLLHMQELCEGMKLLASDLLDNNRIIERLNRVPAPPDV
# [11] = target: T4, Inhibitor of nuclear factor kappa-B kinase subunit epsilon (Homo sapiens); details: at 1 µM
# [12] = target: T5, Serine/threonine-protein kinase Nek1 (Homo sapiens) (UniProt Q96PY6); details: at 0.1 µM
# T5 sequence (whole entry): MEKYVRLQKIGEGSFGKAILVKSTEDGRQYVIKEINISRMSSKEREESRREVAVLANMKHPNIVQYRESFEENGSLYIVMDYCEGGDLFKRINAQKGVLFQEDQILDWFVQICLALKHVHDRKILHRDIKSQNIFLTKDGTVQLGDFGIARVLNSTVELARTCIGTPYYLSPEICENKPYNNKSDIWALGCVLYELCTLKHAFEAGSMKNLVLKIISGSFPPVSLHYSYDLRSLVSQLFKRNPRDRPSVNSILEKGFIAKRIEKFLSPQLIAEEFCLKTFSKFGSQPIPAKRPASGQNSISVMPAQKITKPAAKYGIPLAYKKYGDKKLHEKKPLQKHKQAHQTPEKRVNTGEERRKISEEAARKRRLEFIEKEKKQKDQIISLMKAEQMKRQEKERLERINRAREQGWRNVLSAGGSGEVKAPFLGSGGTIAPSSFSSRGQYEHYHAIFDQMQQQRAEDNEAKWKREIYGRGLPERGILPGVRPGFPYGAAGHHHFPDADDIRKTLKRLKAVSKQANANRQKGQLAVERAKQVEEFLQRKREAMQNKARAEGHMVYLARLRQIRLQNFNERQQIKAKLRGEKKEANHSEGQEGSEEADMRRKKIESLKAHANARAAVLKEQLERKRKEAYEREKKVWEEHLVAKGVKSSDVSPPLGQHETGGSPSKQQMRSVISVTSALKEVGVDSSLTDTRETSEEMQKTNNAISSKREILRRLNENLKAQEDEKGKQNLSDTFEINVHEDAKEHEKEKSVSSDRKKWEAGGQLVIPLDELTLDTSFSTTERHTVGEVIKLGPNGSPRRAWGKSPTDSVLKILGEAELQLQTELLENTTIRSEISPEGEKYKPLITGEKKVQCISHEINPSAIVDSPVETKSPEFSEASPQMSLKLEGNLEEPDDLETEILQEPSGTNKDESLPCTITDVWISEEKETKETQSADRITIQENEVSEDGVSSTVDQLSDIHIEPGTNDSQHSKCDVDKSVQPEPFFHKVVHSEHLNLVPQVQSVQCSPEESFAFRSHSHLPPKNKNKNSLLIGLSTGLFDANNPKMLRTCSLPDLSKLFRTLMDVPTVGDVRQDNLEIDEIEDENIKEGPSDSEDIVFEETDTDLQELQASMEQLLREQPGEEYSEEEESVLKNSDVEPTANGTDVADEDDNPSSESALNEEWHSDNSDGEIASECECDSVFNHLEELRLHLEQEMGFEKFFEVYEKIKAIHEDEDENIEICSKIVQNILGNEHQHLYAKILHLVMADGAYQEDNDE
# [13] = target: T5, Serine/threonine-protein kinase Nek1 (Homo sapiens); details: at 1 µM
# [14] = target: T6, Serine/threonine-protein kinase Nek2 (Homo sapiens) (UniProt P51955); details: at 0.1 µM
# T6 sequence (whole entry): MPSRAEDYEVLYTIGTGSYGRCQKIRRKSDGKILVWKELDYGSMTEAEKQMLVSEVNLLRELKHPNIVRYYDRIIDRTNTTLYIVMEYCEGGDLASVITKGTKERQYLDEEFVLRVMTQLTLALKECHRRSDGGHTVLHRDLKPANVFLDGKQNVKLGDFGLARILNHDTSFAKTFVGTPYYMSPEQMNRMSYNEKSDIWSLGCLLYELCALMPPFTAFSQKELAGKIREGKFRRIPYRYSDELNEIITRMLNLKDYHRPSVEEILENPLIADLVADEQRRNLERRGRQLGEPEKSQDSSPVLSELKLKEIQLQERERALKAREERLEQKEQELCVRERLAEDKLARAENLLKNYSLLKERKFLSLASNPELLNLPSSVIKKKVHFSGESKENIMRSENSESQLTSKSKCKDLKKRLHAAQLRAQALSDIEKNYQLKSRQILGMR
# [15] = target: T6, Serine/threonine-protein kinase Nek2 (Homo sapiens); details: at 1 µM
# [16] = target: Serine/threonine-protein kinase Nek6 (Homo sapiens) (UniProt Q9HC98); details: at 0.1 µM
# Sequence of Serine/threonine-protein kinase Nek6 (Homo sapiens) (Q9HC98 whole entry): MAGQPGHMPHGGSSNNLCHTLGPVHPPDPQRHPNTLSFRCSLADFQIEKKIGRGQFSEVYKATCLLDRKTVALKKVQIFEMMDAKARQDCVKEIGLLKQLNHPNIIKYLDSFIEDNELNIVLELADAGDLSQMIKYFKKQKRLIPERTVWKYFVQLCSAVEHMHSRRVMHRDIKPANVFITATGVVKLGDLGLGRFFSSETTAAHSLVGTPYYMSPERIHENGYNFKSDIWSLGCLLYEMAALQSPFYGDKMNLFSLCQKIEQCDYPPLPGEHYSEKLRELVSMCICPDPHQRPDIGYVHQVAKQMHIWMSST
# [17] = target: Serine/threonine-protein kinase Nek6 (Homo sapiens) (UniProt Q9HC98); details: at 1 µM
# [18] = target: Serine/threonine-protein kinase Nek7 (Homo sapiens) (UniProt Q8TDX7); details: at 0.1 µM
# Sequence of Serine/threonine-protein kinase Nek7 (Homo sapiens) (Q8TDX7 whole entry, looked up): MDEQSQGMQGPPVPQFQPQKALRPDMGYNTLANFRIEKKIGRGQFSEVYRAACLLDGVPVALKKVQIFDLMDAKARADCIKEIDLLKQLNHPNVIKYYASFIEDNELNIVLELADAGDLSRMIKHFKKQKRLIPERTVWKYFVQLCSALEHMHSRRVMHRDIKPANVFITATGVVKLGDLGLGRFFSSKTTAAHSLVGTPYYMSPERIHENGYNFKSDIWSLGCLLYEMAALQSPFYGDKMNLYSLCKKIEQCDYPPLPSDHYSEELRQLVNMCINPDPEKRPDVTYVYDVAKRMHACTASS
# [19] = target: Serine/threonine-protein kinase Nek7 (Homo sapiens) (UniProt Q8TDX7); details: at 1 µM
# [20] = target: T7, Serine/threonine-protein kinase Nek9 (Homo sapiens) (UniProt Q8TD19); details: at 0.1 µM;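 note: reported value is the mean percent inhibition of NEK9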
# T7 sequence (whole entry): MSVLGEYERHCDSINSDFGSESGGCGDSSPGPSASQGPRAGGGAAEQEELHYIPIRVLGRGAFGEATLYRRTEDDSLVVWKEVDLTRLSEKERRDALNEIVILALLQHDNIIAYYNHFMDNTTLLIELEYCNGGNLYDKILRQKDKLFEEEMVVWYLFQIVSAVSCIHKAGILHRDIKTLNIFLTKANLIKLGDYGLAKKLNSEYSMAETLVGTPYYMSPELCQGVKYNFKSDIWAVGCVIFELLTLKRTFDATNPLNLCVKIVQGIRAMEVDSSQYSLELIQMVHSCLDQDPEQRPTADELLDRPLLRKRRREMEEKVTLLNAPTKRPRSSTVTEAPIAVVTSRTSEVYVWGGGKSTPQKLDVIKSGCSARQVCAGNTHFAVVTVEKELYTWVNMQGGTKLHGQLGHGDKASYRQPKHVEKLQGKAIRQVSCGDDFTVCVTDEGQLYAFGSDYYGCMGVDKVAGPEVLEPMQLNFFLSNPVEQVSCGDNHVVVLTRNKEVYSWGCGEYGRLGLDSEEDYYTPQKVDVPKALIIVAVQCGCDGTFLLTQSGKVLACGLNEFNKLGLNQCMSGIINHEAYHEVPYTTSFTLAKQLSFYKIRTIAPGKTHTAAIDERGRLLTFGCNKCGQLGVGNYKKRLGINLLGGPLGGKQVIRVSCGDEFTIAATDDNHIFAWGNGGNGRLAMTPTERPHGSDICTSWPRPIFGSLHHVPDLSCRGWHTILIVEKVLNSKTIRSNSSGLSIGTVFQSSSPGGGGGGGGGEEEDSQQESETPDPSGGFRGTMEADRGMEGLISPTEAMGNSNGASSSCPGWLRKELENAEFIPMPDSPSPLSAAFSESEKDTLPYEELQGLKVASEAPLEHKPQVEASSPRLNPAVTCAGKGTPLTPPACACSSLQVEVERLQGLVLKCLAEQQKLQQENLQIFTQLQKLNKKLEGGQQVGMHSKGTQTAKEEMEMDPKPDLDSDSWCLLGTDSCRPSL
# Sequence of Sphingosine kinase 1 (Homo sapiens) (Q9NYA1 whole entry): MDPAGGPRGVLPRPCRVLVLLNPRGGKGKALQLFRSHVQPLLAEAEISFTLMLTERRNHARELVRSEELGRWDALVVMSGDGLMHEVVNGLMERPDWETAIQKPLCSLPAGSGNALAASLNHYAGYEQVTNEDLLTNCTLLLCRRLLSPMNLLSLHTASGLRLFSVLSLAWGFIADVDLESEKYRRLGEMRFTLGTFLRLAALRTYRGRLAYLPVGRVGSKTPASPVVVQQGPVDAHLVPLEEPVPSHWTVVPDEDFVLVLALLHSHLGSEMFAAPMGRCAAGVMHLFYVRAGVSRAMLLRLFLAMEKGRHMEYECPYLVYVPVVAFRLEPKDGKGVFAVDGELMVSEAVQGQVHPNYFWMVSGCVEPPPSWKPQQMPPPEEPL
compound,measurement,setting,value
Cc1ccc(C(=O)NC2CC2)cc1-c1ccc2[nH]ncc2c1,inhibition,[1],-1.63%
same,inhibition,[2],-1.1%
same,inhibition,[3],0.65%
same,inhibition,[4],-2.79%
same,inhibition,[5],-1.68%
same,inhibition,[6],7.28%
same,inhibition,[7],-2.31%
same,inhibition,[8],-3.22%
same,inhibition,[9],-2.64%
same,inhibition,[10],-3.17%
same,inhibition,[11],-3.47%
same,inhibition,[12],-0.31%
same,inhibition,[13],1.87%
same,inhibition,[14],-2.19%
same,inhibition,[15],0.98%
same,inhibition,[16],-3.09%
same,inhibition,[17],-3.72%
same,inhibition,[18],-7.62%
same,inhibition,[19],-4.5%
same,inhibition,[20],0.32%
